Bioassay records (PubChem)
Marburg entry inh: blocks Marburg virus binding to or entry into cells | Marburg virus pseudotyped entry inhibition, cell reporter | Potency, µM (highest dose often 37.8 µM), for inactives: at the highest dose activity change, negative = inhibition, actives largely listed as inhibitors | 300,000 compounds, 1.8% hits | AID 540276; calls by dose curve; tested in HEK293 cells
VACV mCherry inh: inhibitors of vaccinia virus infection (mCherry reporter signal). Vaccinia virus mCherry reporter infection, fluorescence. Potency, µM (series often up to 36.5 µM), without a hit: at the top dose activity change, negative = inhibition, actives largely listed as inhibitors. 310,000 compounds, 0.63% hits; calls by dose curve; tested in A549 cells; also: nearly all actives have a fitted effect of over 35% in size
VACV Venus inh: inhibitors of vaccinia virus (Venus reporter). Vaccinia virus Venus reporter expression, fluorescence. Potency, µM (series often up to 36.5 µM), for the others: top-dose activity change, negative = inhibition, actives largely listed as inhibitors. 330,000 compounds, 0.46% hits. AID 720580; calls by dose curve; tested in A549 cells; also: nearly all actives have a fitted effect of over 30% in size
FMDV antiviral: foot and mouth disease virus antiviral activity. 410,000 compounds, 1.2% hits. Potency, µM (series often up to 57.9 µM), for inactives: top-dose activity change, negative = inhibition, actives largely listed as inhibitors. AID 1159524. FMDV antiviral cell-based qHTS; calls by dose curve; tested in HEK293T cells; also: read-out not given here; nearly all actives have a fitted effect of over 45% in size
Lassa entry inh: inhibitors of Lassa virus binding or cell entry. Lassa virus pseudotype entry inhibition, cell reporter. Potency, µM (titrated, usually from 37.9 µM), for inactives: at the top dose activity change, negative = inhibition, usual class: inhibitors. 300,000 compounds, 1.2% hits. AID 540256; calls by dose curve; tested in HEK293 cells; also: nearly all actives have a fitted effect of over 50% in size
An asterisk follows results filed as active; i = inactive; ? = inconclusive; . = no result given; ! = not confirmed by another sample; [ ] = another dose, or the depositor's remark. Sampled rows, rich in hits. Any-hit rate of the full collection: about 3.2%. % is scaled to controls: 0 for no effect and ±100 for the full control effect; potency is read from the fitted curve at half-maximal effect.

SMILES | Marburg entry inh | VACV mCherry inh | VACV Venus inh | FMDV antiviral | Lassa entry inh
COc1ccc(N(C)S(=O)(=O)c2cccc(C(=O)N(C)Cc3ccc(C)o3)c2)cc1 | ? | -2.7% | -6.1% | -22.8% | 5.01µM*
CCOc1cc(/C=N/NC(=O)c2ccc(CN3CCOCC3)cc2)ccc1OCc1ccccc1 | ? | i | -12.2% | 22.4µM* | ?
Cc1cc(/C=C2\SC(=S)N(C)C2=O)c(C)n1-c1ccccc1O | ? | ? | 2.7% | ? | ?
O=[N+]([O-])c1ccc(-c2cnc(SCc3ccccc3Cl)[nH]2)cc1 | -13.0% | . | ? | ? | -4.1%
CN(C)CCN(Cc1ccccc1)C(=O)c1[nH]c(C(F)(F)F)nc1-c1ccccc1 | . | 7.3% | 3.2% | 35.5µM* | .
CCN(CC)S(=O)(=O)c1ccc(N/N=C/c2ccc(O)cc2O)nc1 | 3.26µM* | 3.98µM* | ? | -29.2% | 2.31µM*
O=C(CCn1c(=O)sc2ccccc21)NC1CCCCC1 | . | . | . | 0.0% | .
CC(=O)Nc1ccc(/C=C2\C=Cc3ccccc32)cc1 | . | -13.6% | -22.3% | . | .
CCCCCCCCCCCCCCCC(=O)OC(CC(=O)O)C[N+](C)(C)C (stereo not given) | 22.4µM*! | ? | ? | -23.3% | ?
CCCCCN(C(=O)CCC(=O)OCC(=O)N(C)c1ccccc1)c1c(N)n(CCCC)c(=O)[nH]c1=O | ? | -14.5% | -7.4% | 5.6% | -5.4%
Cc1nc(NC(=O)CSc2nc3cccnc3n2C2CCCCC2)sc1C | -10.1%[46.1 µM] | -2.9% | -24.8% | -23.6% | -18.3%
COc1ccc(C(=O)Nc2ccc(NC(=O)c3ccccn3)cn2)cc1 | -1.8%[46.1 µM] | -23.3% | -5.7% | 3.8% | ?
N#CC(C#N)=c1ccc2c(c1)NC1(CCCCC1)N=2 | ? | -25.3% | -36.1% | 25.1µM* | ?
CC1(C)Oc2cc3oc(-c4cc(O)cc(O)c4)cc3cc2CC1O (stereo not given) | . | -10.4% | -4.5% | 11.2µM* | .
COC(=O)c1nc(NC(=O)c2ccccc2Br)n[nH]1 | -14.2%[46.1 µM] | i | -14.0% | 20µM* | -1.6%[46.1 µM]
COc1cccc(/C=N/Nc2nc3ccccc3[nH]2)c1O | . | . | . | 19.0% | .
O=C(Nc1ccc2c(c1)OCCO2)c1ccc(Br)s1 | 7.94µM* | -17.8% | -20.9% | ? | 5.62µM*
N#CC1=C(SCC(=O)c2ccc(Br)cc2)NC2=C(C(=O)CCC2)C1c1ccco1 (stereo not given) | 8.91µM* | ? | ? | ? | ?
COc1ccc(/C=N/OCC(=O)N=Nc2c(O)[nH]c3ccc(Br)cc23)cc1OC | ? | -17.4% | -11.6% | -16.3% | -8.7%[46.1 µM]
Oc1ccc(CN2CCc3ccccc3C2)c2cccnc12 | 3.26µM* | . | . | -29.4% | 2.59µM*
O=C(Cc1ccc(OCCC2CCCCC2)cc1)NO | . | ? | -14.9% | . | .
O=C(CCC(=O)N1CCN(c2ccccc2F)CC1)N1CCN(c2ccccc2)CC1 | . | . | . | -12.2% | .
CC(=O)c1cccc(NC(=O)c2ccc3c(=O)n4c(nc3c2)CCCCC4)c1 | -11.3% | -2.0% | -3.3% | 1.6% | 6.7%
CCOC(=O)c1c(-c2ccc(-c3ccccc3)cc2)csc1NC(=O)CNCCN(C)C | ? | 10µM* | ? | -29.2% | ?
CCOc1cc(CNC(C)(C)CO)cc(Br)c1OCc1ccc(Cl)cc1Cl | 18.3µM* | ? | ? | ? | ?
SMILES | Marburg entry inh | VACV mCherry inh | VACV Venus inh | FMDV antiviral | Lassa entry inh
COc1ccccc1C(=O)OCC(=O)Nc1ccc(N2CCCCC2)cc1 | . | -3.3% | -10.7% | . | .
CON(c1nc(Cl)nc(N(C)C)n1)S(=O)(=O)c1ccccc1Cl | -1.0% | . | ? | ? | 12.6µM*
CCN1CCN(CCCNC(=O)c2cc3c(s2)-c2c(C)cccc2OC3)CC1 | 10µM* | ? | ? | 0.0% | .
C(=C\c1nc2ccccc2[nH]1)/c1ccccc1 | ? | . | . | 15.8µM* | ?
O=C(Nc1ccc(Oc2cccc(C(F)(F)F)c2)nc1)c1ccccc1 | ? | -12.3% | -20.2% | ? | ?
O=c1[nH]c(SCc2nc3c(cnn3-c3ccccc3)c(=O)[nH]2)nc2ccccc12 | 1µM* | . | -2.5% | 8.9% | 0.708µM*
CC1CCN(c2ccc(NC(=O)c3ccc([N+](=O)[O-])o3)cc2)CC1 | ? | 11.2µM* | 10µM* | -14.5% | ?
c1ccc(-n2nnc3c(N4CCOCC4)ncnc32)cc1 | 2.31µM* | . | . | -85.1% | 5.17µM*
Cc1cc(C(=O)CCl)c(C)n1CCc1ccc(Cl)cc1 | ? | -11.6% | -15.8% | 22.4µM* | ?
COc1cc(CN2CCc3ccccc3C2)cc([N+](=O)[O-])c1O | . | . | . | -4.3% | .
COc1ccc2c(c1)c1ccc3c(c1n2C)C(=O)C=CC3=O | . | -20.2% | -16.0% | 28.2µM* | .
O=C(O)c1nn(CCOc2cccc(Cl)c2)c(=O)c2ccccc12 | 3.5%[46.1 µM] | -3.0% | -13.7% | -10.1% | 1.5%[46.1 µM]
NC(=S)N/N=C/c1ccc2cccc(OCc3ccccc3)c2n1 | ? | ? | ? | -21.9% | ?
OC1(c2ccc3c(c2)CN(Cc2nccs2)CCO3)CCN(c2ccccc2F)CC1 | . | -11.7% | 0.0% | -15.3% | .
CCN(CC)c1ccc(C(=O)OCc2cc(=O)oc3cc(O)ccc23)cc1 | ? | ? | -15.1% | ? | 14.6µM*
CN(C)CCCNC(=O)/C(=C\c1ccc(-c2cccc([N+](=O)[O-])c2)o1)NC(=O)c1ccccc1 | ? | ? | -2.7% | -22.4% | -26.4%
Cc1ccc(/C=C/C(=O)c2ccc([N+](=O)[O-])o2)cc1 | . | -22.9% | ? | ? | .
OCC1(Cc2ccccc2)CCCN(Cc2cn[nH]c2-c2ccccc2)C1 (stereo not given) | ? | -11.4% | -14.0% | -16.4% | -13.5%
CC(=O)Nc1ccc(N2C(C(C)=O)=NN(c3ccc(Cl)cc3)C2c2sccc2C)cc1 (stereo not given) | 20.6µM* | . | . | ? | ?
c1ccc(Oc2c3ccccc3nc3ccccc23)cc1 | -27.5% | -23.2% | ? | -24.9% | -3.1%
N#CC1CCCc2c1[nH]c1ccc([N+](=O)[O-])cc21 (stereo not given) | 10µM* | i | -14.3% | -17.8% | ?
COC(=O)Cc1[nH]n(-c2nc3ccccc3s2)c(=O)c1C(C)=Nc1ccc(C)cc1 | ? | -10.8% | -16.1% | 0.355µM* | ?
COc1ccc2[nH]cc(CCNc3ncncc3-c3ccccc3OC)c2c1 | . | . | . | -7.0% | .
CN(c1ccccc1)S(=O)(=O)c1cccc(NC(=O)c2ccc(Cl)c([N+](=O)[O-])c2)c1 | ? | i | -20.5% | 31.6µM* | ?
Cc1ccc(C(=O)N2CCN(c3ccc(F)cc3)CC2)cc1NC(=O)c1nsc2ccccc12 | . | -19.4% | -15.6% | 0.0% | 15.5%[46.1 µM]
O=C(/C(=C/O)N=Nc1cccc(C(F)(F)F)c1)c1ccccc1 | ? | -11.4% | -17.3% | ? | ?
CC(=O)c1ccc(N2C(=O)CC(N3CCN(S(=O)(=O)c4cc(C)ccc4C)CC3)C2=O)cc1 (stereo not given) | -16.0%[46.1 µM] | i | -16.5% | -2.1% | -2.0%[46.1 µM]
